Measurements published in PubChem BioAssay AID2517 (National Center for Advancing Translational Sciences (NCATS), 2010).
Where “and” joins values, the source holds several entries; their conditions need not be identical. Identical values can stand only once. The whole screen tested about 350,000 compounds, of which about 1,200 (0.34%) were called active. Inconclusive results (about 3%) are left out. Calls come from the whole dose curve; as a rule, active = well fitted inhibition curve with a large enough effect; inconclusive = small, poorly fitted or top-dose-only effect; inactive = no such curve, though single readings can be large or run the other way. The entries come from a sample that favours actives as a whole. The source holds several records for some structures; these can differ, active in one and inactive in another.

What follows are compounds tested against DNA repair nuclease/redox regulator APEX1 (Homo sapiens) (UniProt P27695) (assay: qHTS Assay for Inhibitors of the Human Apurinic/apyrimidinic Endonuclease 1 (APE1)). Details: recombinant APE1, TAMRA/BHQ-2 abasic DNA cleavage fluorescence; activity change, negative = inhibition: at 65.8 µM (top of the series).
DNA repair nuclease/redox regulator APEX1 (Homo sapiens), sequence (P27695 whole entry, looked up): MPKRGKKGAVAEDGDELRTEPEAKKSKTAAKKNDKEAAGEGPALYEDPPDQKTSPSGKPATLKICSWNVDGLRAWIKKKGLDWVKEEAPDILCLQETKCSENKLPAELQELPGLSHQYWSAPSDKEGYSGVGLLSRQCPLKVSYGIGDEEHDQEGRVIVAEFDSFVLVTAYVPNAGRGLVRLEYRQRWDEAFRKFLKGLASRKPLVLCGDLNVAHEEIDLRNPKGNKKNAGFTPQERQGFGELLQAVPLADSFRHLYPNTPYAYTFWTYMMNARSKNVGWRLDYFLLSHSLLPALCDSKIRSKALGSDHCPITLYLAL
Summary of the method: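 Quantitative HTS: incision of a TAMRA/BHQ-2 double-stranded substrate bearing a tetrahydrofuran abasic site by 0.75 nM APE1 raises fluorescence. Substrate 50 nM final, added after 15 min compound preincubation at room temperature; progress as third-minus-first kinetic read difference.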
Note: nearly all actives have a fitted effect of over 55% in size.
Potency is the fitted concentration of half-maximal effect.
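Throughout, for activity change, negative = inhibition: plate controls were vehicle for no effect and reference inhibitor for full effect.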

Activity change, negative = inhibition, active:
Cc1cc(C)cc(OCC(=O)NC(C)c2ccccc2)c1 (stereo unspecified) -52.8%

Activity change, negative = inhibition, inactive:
C[C@H]1COC(=O)[C@H](CC(=O)OC(C)(C)C)C/C=C\C[C@@H](CC(=O)N[C@H](CO)Cc2ccccc2)C(=O)N1 4.54%, O=C(NCCc1ccco1)c1nn(Cc2ccccc2)c(=O)c2ccccc12 -6.32%, O=C(c1ccco1)N1CCC[C@@]2(CCN(c3ccccc3)C2)C1 2.31%, CC1(OC(=O)c2ccc(Cl)nc2)C(=O)Cc2cc(-c3ccsc3)ncc2C1=O (stereo unspecified) -0.549% [at 12.4 µM], CC(C)(C)OC(=O)C[C@@H]1C/C=C\C[C@@H](CC(=O)N(CCO)Cc2ccccc2)C(=O)N[C@H](Cc2ccccc2)COC1=O -32.1%, CN(C(=O)COC(=O)Cc1ccccc1[N+](=O)[O-])C1CCS(=O)(=O)C1 (stereo unspecified) 8.91%, CC(C)=CCN1CCC2(CCc3ccccc32)CC1 -0.233%, Cc1ccc(OCCCC(=O)NC(C)c2ccccc2)c(C)c1 (stereo unspecified) 0.614%, COc1ccc(CC(N)C(=O)NC2C(O)[C@H](n3cnc4c(N(C)C)ncnc43)O[C@@H]2CO)cc1 (stereo partly specified) -0.283%, CC[C@@]12C=C(/C=C/c3ccccc3)[C@](CC)(C1)[C@H](c1ccccc1)CC2=O 17.2%, COC(=O)C(C(=O)OC)[C@@H](NC=O)c1ccccc1 0.907%, C[C@H]1Cc2c(-c3ccccc3)nc3c(c2CO1)CN(C(=O)C1CC1)CC3 -1.16% [at 12.4 µM], Cc1nnc(SCC2=C(C(=O)O)N3C(=O)C(NC(=O)Cn4nc(C)c(Cl)c4C)C3SC2)s1 (stereo unspecified) -12.4%, COc1ccc2[nH]c(=S)cc(C)c2c1 17.4%, Cc1ccc(C(=O)NNC(=O)c2ccc3c(c2)OCCO3)cc1 42.9%, O=C(CSc1nnc(-c2ccco2)n1-c1ccccc1)NCCc1ccccc1 -4.34%

Potency, inactive and 3.16 µM (active):
Oc1cc(O)c2c(c1)OC(c1ccc(O)c(O)c1)C(O)C2 (stereo unspecified)

Potency, active:
C=CC1=C(C(=O)O)N2C(=O)[C@@H](NC(=O)/C(=N\OCC(=O)O)c3csc(N)n3)[C@H]2SC1 11.9 µM, CNS(=O)(=O)c1cccc(C(=O)OCC(=O)N2c3ccccc3NC(=O)C2(C)C)c1 15 µM, O=C1N[C@H](Cc2c[nH]c3ccccc23)COC(=O)[C@H](Cc2ccc(F)cc2)C/C=C\C[C@H]1CC(=O)N(CCO)Cc1ccccc1 21.2 µM
